Source: PubChem BioAssay AID1209 (Sanford-Burnham Center for Chemical Genomics, 2008)
Screen size: about 190,000 compounds; about 810 (0.43%) were called active. No stated cut-off is given here; in the data, active means inhibition above about 50%; inactive means the rest. This excerpt belongs to a sample that is enriched for actives.

The molecules below were run against Mannose-6-phosphate isomerase (Homo sapiens) (UniProt P34949) (assay: inhibitors of human PMI, primary screen, biochemical, fluorescence intensity, coupled assay (AID 1209;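 further: plate controls were DMSO vehicle for no effect and wells lacking substrate for full effect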)). Settings: purified PMI enzyme, at 20 µM, hits give high values.
Chain of Mannose-6-phosphate isomerase (Homo sapiens) (P34949 whole entry, looked up): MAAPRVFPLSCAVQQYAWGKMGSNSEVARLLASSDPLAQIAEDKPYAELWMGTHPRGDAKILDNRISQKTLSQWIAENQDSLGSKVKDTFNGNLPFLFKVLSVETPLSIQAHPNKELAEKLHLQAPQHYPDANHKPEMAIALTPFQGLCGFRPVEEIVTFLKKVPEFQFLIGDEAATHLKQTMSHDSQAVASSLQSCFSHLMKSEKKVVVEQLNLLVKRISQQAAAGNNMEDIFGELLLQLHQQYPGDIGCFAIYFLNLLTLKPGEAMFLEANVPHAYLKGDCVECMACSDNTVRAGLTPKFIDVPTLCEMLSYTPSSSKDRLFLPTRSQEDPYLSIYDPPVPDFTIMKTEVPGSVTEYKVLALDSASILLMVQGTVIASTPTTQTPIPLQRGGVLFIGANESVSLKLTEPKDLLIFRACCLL

| Compound | inhibition |
| --- | --- |
| O=C1NC(=O)/C(=C\c2ccc(O)cc2O)S1 | 53.5% (active) |
| COc1ccc(-n2c(N)c(C(=O)NCC3CCCO3)sc2=S)cc1 (stereo unspecified) | 6% (inactive) |
| CC(NC(=O)/C=C/c1ccco1)c1nc2ccccc2n1Cc1c(Cl)cccc1Cl (stereo unspecified) | -4.3% (inactive) |
| CC(C)NS(=O)(=O)c1ccc(OCC(=O)NC(C)c2ccccc2)cc1 (stereo unspecified) | 2.2% (inactive) |
| CC1(C)CC2(CC(c3ccccc3F)c3cc(Cl)c(O)cc3O2)NC(=S)N1 (stereo unspecified) | -8.2% (inactive) |
| COc1ccc(NS(=O)(=O)c2ccc(N3CCCC3)c(NC(=S)Nc3cccc(S(=O)(=O)N(C)C)c3)c2)cc1 | 69.9% (active) |
| O=[N+]([O-])c1cc(/C=N/n2c(-c3ccncc3)n[nH]c2=S)ccc1Cl | 2.2% (inactive) |
| COc1cc(C(=S)N2CCCC2)ccc1O | -0.7% (inactive) |
| COc1ccc(-c2csc(NC(=O)Cc3cccc4ccccc34)c2C(=O)O)cc1 | -0.1% (inactive) |
| CCOC(=O)C1=C(C)NC(SC(C)=O)=NC1c1ccc(OC(C)=O)c(OC)c1 (stereo unspecified) | 17.5% (inactive) |
| CC(=O)c1cn(CCCCCCCn2cc(C(C)=O)c(=O)[nH]c2=O)c(=O)[nH]c1=O | 1.5% (inactive) |
| O=C(c1ccc([N+](=O)[O-])cc1)N1CCN(C(=O)c2ccco2)CC1 | 1.1% (inactive) |
| CC1(C)Cc2c(c(N3CCCC3)nc3sc4c(N5CCN(CCO)CC5)ncnc4c23)CO1 | -22.8% (inactive) |
| Cc1cc(Cl)ccc1N=c1ssnc1Cl | 52.8% (active) |
| COCCn1c(=NC(=O)C2COc3ccccc3O2)sc2cc(S(N)(=O)=O)ccc21 (stereo unspecified) | 12.8% (inactive) |
| CN(CC(=O)NC(=O)NCc1ccccc1)Cc1ccc(Cl)c(Cl)c1 | 14% (inactive) |
| CCC(Oc1ccc2c(c1)C(=O)CC(C)(C)O2)C(=O)NCCN1CCCCCC1 (stereo unspecified) | 20% (inactive) |
| c1ccc2c3c([nH]c2c1)-c1[nH]ncc1CC3 | 49% (inactive) |
| Cc1nnc(SCC(=O)N2CC(=O)Nc3ccccc32)n1C | -5.6% (inactive) |
| Cc1sc(NC(=O)C2CCCCC2C(=O)O)c(C(N)=O)c1C (stereo unspecified) | -5.3% (inactive) |
| C[C@@H]1CN=C2N(CCNC(=O)CCC3CCCCC3)[C@H](Cc3ccc(O)cc3)CN21 | 85.3% (active) |
| Oc1ccc(C(=S)N2CCN(c3cccc(Cl)c3)CC2)cc1 | 59.2% (active) |
| CCOC(=O)C1=C(C)NC(=O)NC1c1c(C)nn(-c2ccccc2)c1Cl (stereo unspecified) | 53.9% (active) |

| Compound | inhibition |
| --- | --- |
| O=C(c1ccccc1)c1c(O)nc(-c2ccccc2)n(-c2ccccc2)c1=O | 108% (active) |
| CO[C@H]1C=CO[C@@]2(C)Oc3c(C)c(O)c4c(O)c(c(C=NN5CCN(C)CC5)c(O)c4c3C2=O)NC(=O)C(C)=CC=C[C@H](C)[C@H](O)[C@@H](C)[C@@H](O)[C@@H](C)[C@H](OC(C)=O)[C@@H]1C | 7% (inactive) |
| COc1ccc(C(=O)OCC[N+]2(C)CCCCC2)cc1 | 4.5% (inactive) |
| Fc1ccc(Nc2nc3ccccc3s2)cc1 | 7.9% (inactive) |
| O=C(NCc1ccccc1)NCC12CC3CC(CC(C3)C1)C2 | 1.8% (inactive) |
| O=[N+]([O-])c1ccc2c(c1Nc1ccccc1)=NC1(CCCCC1)N=2 | 46.2% (inactive) |
| Cc1ccc(-c2nnc3sc(C4COc5ccccc5O4)nn23)cc1 (stereo unspecified) | 3.9% (inactive) |
| O=C(NCc1ccccn1)c1ccc(N2CCCC2)c([N+](=O)[O-])c1 | -10.4% (inactive) |
| CCN(CC)C(=S)SSC(=S)N(CC)CC | -2.4% (inactive) |
| O=C(NNC(=S)Nc1ccccc1)c1cccs1 | -13.9% (inactive) |
| CCOc1ccccc1-n1c(SCC(=O)NC2CCCC2)nnc1-c1ccoc1C | 17.9% (inactive) |
| COc1ccccc1N1CCN(C(=O)C2CCN(S(=O)(=O)N3CCOCC3)CC2)CC1 | -6.6% (inactive) |
| CCOC(=O)Cc1cnc(N)s1 | 2.1% (inactive) |
| O=C(NNC(=O)C1CCCN(S(=O)(=O)c2cccc(F)c2)C1)C1CC1 (stereo unspecified) | 6.8% (inactive) |
| O=C(CCNC(=O)c1ccco1)Nc1ccc(Cl)cc1 | 4.4% (inactive) |
| COCC(=O)Nc1nc2ccc(C)cc2s1 | 4.3% (inactive) |
| CCOc1ccccc1C(=O)Nc1cc(Cl)ccc1O | 14.5% (inactive) |
| CC(C)(C=O)C1=CC(=O)c2ccccc2C1=O | -17.2% (inactive) |
| CCOC(=O)C1(C)C=C(Nc2ccc(OCC)cc2)C(=O)N1c1ccccc1 (stereo unspecified) | 11.1% (inactive) |
| O=C(CCNc1cccc(F)c1)c1cccc([N+](=O)[O-])c1 | 37.8% (inactive) |
| COc1cccc(CNc2ccc(N3CCCCC3)cc2)c1OC | 65.1% (active) |
| COc1cccc(OCc2nc(-c3cccc([N+](=O)[O-])c3)no2)c1 | 4.9% (inactive) |
| NNC(=O)CNc1cccc(Cl)c1 | -2.4% (inactive) |

| Compound | inhibition |
| --- | --- |
| Cc1nnsc1SCC(=O)O | -12.4% (inactive) |
| Cc1cc(NC(=O)c2cc(-c3ccccc3)on2)n(-c2ccccc2)n1 | 0.3% (inactive) |
| O=C(/C=C/c1ccccc1)Oc1ccccc1C(=S)N1CCOCC1 | 15.6% (inactive) |
| O=C(COC(=O)c1cc(Cl)cc(Cl)c1)NCCN1C(=O)CSC1=O | 55.7% (active) |
| COc1ccc2nc(NC(=O)CNS(=O)(=O)c3cccs3)sc2c1 | 1.5% (inactive) |
| CCOC(=O)c1c(C)oc2c1C(=O)c1ccccc1C2=O | -48.2% (inactive) |
| CCOC(=O)c1c(NC(=O)Nc2ccccc2)sc(C)c1C | 12.6% (inactive) |
| CCOC(=O)c1c(-c2ccc(F)cc2)cn2ccccc12 | 4.3% (inactive) |
| COC(=O)CCC(=O)COc1ccc(OC)cc1C#N | 1.1% (inactive) |
| Cc1cc(C)c(Nc2cc(S(=O)(=O)O)c(N)c3c2C(=O)c2ccccc2C3=O)c(C)c1 | 91.5% (active) |
| O=C(/C=C/c1ccccc1)NCCN1CCOCC1 | 2.1% (inactive) |
| COc1cc(/C=C2\SC(c3ccc(C)cc3)=NC2=O)ccc1O | 14.1% (inactive) |
| Cc1cc(/N=C/N(C)C)on1 | 4.8% (inactive) |
| S=c1[nH]nc(C2CCCCC2)n1/N=C/c1ccco1 | -1.6% (inactive) |
| Fc1ccc(C2c3cccn3CCN2C(=S)Nc2cccc(Br)c2)cc1 (stereo unspecified) | 5.7% (inactive) |
| CCCn1c(NCc2ccco2)nc2c1c(=O)n(C)c(=O)n2C | -8.2% (inactive) |
| O=c1cc(O)c2sc(Nc3ccc(F)cc3)nc2[nH]1 | 69.8% (active) |
| Cc1ccc2c(nc3s/c(=C/c4cccs4)c(=O)n32)c1C | -7.9% (inactive) |
| CC(C)NC(=O)C1CCN(C2CCN(Cc3nc4ccccc4s3)CC2)CC1 | 1.6% (inactive) |
| COc1ccc(C2=CC(c3ccc(OC)c(OC)c3)NC(=S)N2)cc1 (stereo unspecified) | 3.4% (inactive) |
| O=C(NCc1cccnc1)NC1(C(F)(F)F)Oc2ccc(Cl)cc2O1 (stereo unspecified) | 22.4% (inactive) |
| Cc1cc(C)c(C#N)c(SCc2[nH]nc3c2C(c2ccc(F)cc2)C(C#N)=C(N)O3)n1 (stereo unspecified) | 12.8% (inactive) |
| COc1cc(/C=c2\sc3nc(=O)c(-c4ccccc4)nn3c2=O)ccc1OCCC(C)C | -1.8% (inactive) |

| Compound | inhibition |
| --- | --- |
| C/C(=N/NC(=O)c1cc(O)c(O)c(O)c1)c1ccc([N+](=O)[O-])cc1 | 64.5% (active) |
| Cc1cc(C)c(C(=O)COC(=O)Cn2cnnn2)cc1C | -10.7% (inactive) |
| Cc1cc2n(n1)SC(Nc1cc(Cl)ccc1Cl)N2 (stereo unspecified) | 19.6% (inactive) |
| CCC(NC(C)C)C(O)c1ccc(O)c(O)c1 (stereo unspecified) | 57.9% (active) |
| C=CCn1c(SCC(=O)N2CCCCC2)nnc1-c1ccncc1 | -1.3% (inactive) |
| CC(C)c1ccc(O)c(NC(=S)NC(=O)CCc2ccccc2)c1 | 12.8% (inactive) |
| CN(C)S(=O)(=O)c1cccc(NC(=O)c2cc(-c3cccs3)nn2-c2ccccc2)c1 | 2.9% (inactive) |
| CC(=O)Oc1ccc2c(=O)c(-c3ccccc3)coc2c1 | -0.1% (inactive) |
| COCCN=c1scc(-c2ccccc2)n1/N=C/c1c[nH]c2ccccc12 | 25.3% (inactive) |
| COc1ccc(OC)c(C2CC(=O)N3CN(c4cccc(Cl)c4C)CSC3=C2C#N)c1 (stereo unspecified) | 46.9% (inactive) |
| CC(=O)Nc1ccc(S(=O)(=O)Nc2ccc(C)c([N+](=O)[O-])c2)cc1 | 114% (active) |
| NC1=NC2CS(=O)(=O)CC2S1 (stereo unspecified) | 2.4% (inactive) |
| O=c1[nH]c2ccccc2c2ccccc12 | 3.2% (inactive) |
| Cc1noc(C)c1C(=O)OCC(=O)NC1CC1 | 1.3% (inactive) |
| CC1=C(CC(=O)c2ccc(Cl)cc2)C(=O)c2ccccc2C1=O | -15.5% (inactive) |
| Cc1ccc(NCc2ccccc2O)cc1 | 13.8% (inactive) |
| O=C(N/N=C/c1ccccc1)c1[nH]c2ccc(Br)cc2c1-c1ccccc1 | 15.4% (inactive) |
| FC(F)Oc1ccc(NC(=S)Nn2cnnc2)cc1 | 55.2% (active) |
| O=c1c2ccccc2sn1-c1ccc(S(=O)(=O)N2CCCC2)cc1 | 42.4% (inactive) |
| CCOC(=O)c1sc(/N=C/N(C)C)nc1C | -4.1% (inactive) |
| Oc1c(C(Nc2ccccn2)c2ccccn2)ccc2cccnc12 (stereo unspecified) | 6.9% (inactive) |
| O=C(COc1ccc(Cl)cc1)NCc1nnc(SCC(=O)N2CCCCCC2)o1 | 3.1% (inactive) |
| O=C(CCc1ccc(S(=O)(=O)N2CCOCC2)cc1)N/N=C/c1ccc(O)c(O)c1O | 57.6% (active) |

| Compound | inhibition |
| --- | --- |
| c1ccc(C2COC(c3cccs3)=N2)cc1 (stereo unspecified) | 9.4% (inactive) |
| O=c1[nH]c(-c2ccncc2)nc2ccccc12 | 71.3% (active) |
| Cc1nnc(N/N=C/c2ccc(-c3ccccc3F)o2)n1N | -38.4% (inactive) |
| Cc1nn(C)c(C)c1N1C(=O)c2cccc3c(N)ccc(c23)C1=O | 6% (inactive) |
| N#C/C(C(=O)N1CCCCC1)=C1/N=C(N)c2ccccc21 | -1.3% (inactive) |
| CCOc1cccc(CNc2ccc(O)cc2)c1OCc1ccc(Cl)cc1Cl | 40.3% (inactive) |
| COc1ccc(Nc2nc(N)nc(CSC(=S)N3CCOCC3)n2)cc1 | -8.7% (inactive) |
| CC1CCCC(C(=O)O)N1C(=O)CCSSCCC(=O)N1C(C)CCCC1C(=O)O (stereo unspecified) | -1.2% (inactive) |
| C/C(=N\NC(=O)c1ccc([N+](=O)[O-])cc1)c1cccc([N+](=O)[O-])c1 | 3.4% (inactive) |
| O=C(O)/C(=C/c1ccco1)c1ccccc1 | -8% (inactive) |
| COc1ccc(C(=O)/C=C/C(=O)N(Cc2ccccc2OC)C(C(=O)NC2CCCCC2)c2ccncc2)c(O)c1 (stereo unspecified) | 13.1% (inactive) |
| CC[n+]1c(C)sc2cc(C)ccc21 | 77% (active) |
| OC1(c2ccccc2)CCN(Cc2ccccc2)CC1 | 57.2% (active) |
| Cn1c(SCC(=O)C(C)(C)C)nnc1-c1ccncc1 | 6% (inactive) |
| O=c1cc(-c2ccccc2)c2ccccc2[nH]1 | 9.9% (inactive) |
| O=C(O)C1Sc2[nH]c(=O)sc2C2c3cc(Cl)ccc3OC(=O)C12 (stereo unspecified) | 50.4% (active) |
| C/C(=N\Nc1nc(N2CCOCC2)nc(N2CCOCC2)n1)c1cccc([N+](=O)[O-])c1 | -11.8% (inactive) |
| C=CCn1c(NCCOC)nc2c1c(=O)n(C)c(=O)n2C | -2.8% (inactive) |
| COc1ccc(C2=C(N)c3ccccc3C2=O)cc1 | 3.9% (inactive) |
